GoLoco inh red – qHTS Assay for Inhibitors of RGS12 GoLoco Motif Activity (Red Fluorophore); Guanine nucleotide-binding protein G(i) subunit alpha-1 (Homo sapiens), P63096; Gai1:RGS12 GoLoco peptide FP, rhodamine, 10 min; Potency, µM (doses to about 61.6 µM), for the others: at the top dose activity, negative = inhibition, usual class: inhibitors; 230,000 compounds, 0.44% hits; AID 880, 2007; active = well fitted inhibition curve with a large enough effect, not every such curve was filed as active; inactive = no such curve, though single readings can be large or run the other way; note: potency is the fitted concentration of half-maximal effect; nearly all actives have a fitted effect of over 30% in size
Target sequence (P63096 whole entry, looked up): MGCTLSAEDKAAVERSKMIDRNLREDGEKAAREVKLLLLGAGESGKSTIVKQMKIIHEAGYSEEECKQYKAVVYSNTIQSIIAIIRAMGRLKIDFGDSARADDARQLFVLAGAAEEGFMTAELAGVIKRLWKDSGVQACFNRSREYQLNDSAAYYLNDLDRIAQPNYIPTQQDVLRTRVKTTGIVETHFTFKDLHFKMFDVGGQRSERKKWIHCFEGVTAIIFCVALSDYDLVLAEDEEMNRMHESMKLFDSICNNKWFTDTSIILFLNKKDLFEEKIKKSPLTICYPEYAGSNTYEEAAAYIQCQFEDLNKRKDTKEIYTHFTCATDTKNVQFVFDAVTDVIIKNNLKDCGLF
FBPA coupling cs – qHTS Assay for Inhibitors of Fructose-1,6-bisphosphate Aldolase from Giardia Lamblia: Coupling assay counterscreen; coupling enzyme system counterscreen, AmpLite Red fluorescence; activity change, negative = inhibition, % at 58.2 µM, hits read low; 290,000 compounds, 0.67% hits; AID 2472, 2010; in the data active = activity change below about -30%
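Activity here indicates interference with the coupling reaction, not aldolase inhibition. Compounds at 57.5 uM final met coupling enzymes for 10 min at RT; substrate and AmpLite Red detection followed, with a 525/598 nm fluorescence read after 20 min.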
JMJD2E inh – qHTS Assay for Inhibitors of Human Jumonji Domain Containing 2E (JMJD2E); AID 2147, 2009; JMJD2E catalytic domain, FDH-coupled NADH fluorescence (FDH is formaldehyde dehydrogenase); 230,000 compounds, 1.6% hits; Potency, µM (titrated, usually from 57.1 µM), inactives show top-dose activity change, negative = inhibition, hits mostly inhibitors; active = well fitted inhibition curve with a large enough effect, not every such curve was filed as active; inconclusive = small, poorly fitted or top-dose-only effect, or another doubt; inactive = no such curve, though single readings can be large or run the other way;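 note: potency is the fitted concentration of half-maximal effect; 0% = wells with enzyme and -100% = buffer wells without enzyme; nearly all actives have a fitted effect of over 50% in size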
Target sequence (B2RXH2 1-337 limits assumed): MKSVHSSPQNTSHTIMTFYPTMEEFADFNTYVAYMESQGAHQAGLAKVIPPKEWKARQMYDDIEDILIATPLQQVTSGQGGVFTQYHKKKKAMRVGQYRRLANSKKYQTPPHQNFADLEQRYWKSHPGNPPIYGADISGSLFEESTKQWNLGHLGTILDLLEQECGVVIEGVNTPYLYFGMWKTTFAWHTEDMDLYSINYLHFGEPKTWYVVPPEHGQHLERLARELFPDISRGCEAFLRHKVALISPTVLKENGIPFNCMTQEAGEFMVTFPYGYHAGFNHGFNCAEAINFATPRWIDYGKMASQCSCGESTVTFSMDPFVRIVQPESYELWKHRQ
ALDH1A1 block – qHTS Assay for Inhibitors of Aldehyde Dehydrogenase 1 (ALDH1A1); 220,000 compounds, 7.3% hits; Aldehyde dehydrogenase 1A1 (Homo sapiens), P00352; Potency, µM (top dose mostly 75.3 µM), inactives show at the highest dose activity, negative = inhibition, actives largely listed as inhibitors; Purified ALDH1A1, NADH fluorescence, propionaldehyde substrate; AID 1030, 2008; active = well fitted inhibition curve with a large enough effect, not every such curve was filed as active; inconclusive = small, poorly fitted or top-dose-only effect, or another doubt; inactive = no such curve, though single readings can be large or run the other way;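 note: potency is the fitted concentration of half-maximal effect; plate controls were no enzyme wells and a reference inhibitor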
NPSR antag – qHTS Assay for Antagonists of the Neuropeptide S Receptor: cAMP Signal Transduction; Q6W5P4; CHO-NPSR cells, cAMP TR-FRET, antagonist mode; Potency, µM (series often up to 38.3 µM), without a hit: top-dose activity change, negative = inhibition, usual class: inhibitors; 220,000 compounds, 1% hits; AID 1461, 2008; note: potency is the fitted concentration of half-maximal effect; nearly all actives have a fitted effect of over 50% in size
Sfp PPTase inh – qHTS Assay for Inhibitors of Bacillus subtilis Sfp phosphopantetheinyl transferase (PPTase); 310,000 compounds, 3.5% hits; Potency, µM, for the others: largest response in the series, negative = inhibition, most hits filed as inhibitors; AID 1490, 2009; Biochemical Sfp PPTase activity, qHTS;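 note: the enzyme is Sfp with the accession as filed and its product quenches rhodamine fluorescence; potency is the fitted concentration of half-maximal effect; 0% = enzyme reaction without inhibitor and -100% = no enzyme wells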
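Compounds were incubated with enzyme (final 15 nM) for 15 min at room temperature before substrate addition started the reaction. Fluorescence at 525 nm excitation, 598 nm emission was recorded immediately and after 30 minutes.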
The depositor's hits bear a star; [ ] = another dose, or the depositor's remark. Hits are enriched below; roughly 8.5% of the tested compounds scored in any of these assays. Unless noted, calls come from the whole dose curve; as a rule, active = well fitted curve in the direction sought with a large enough effect; inconclusive = small, poorly fitted or top-dose-only effect, or another doubt; inactive = no such curve, though single readings can be large; an effect the other way counts as inactive or inconclusive. Unless noted, % is set by controls: 0 for no effect and ±100 for the full control effect.

For CN(C)c1ccc(/C=C2/C(=O)Nc3ccccc32)cc1 the results were GoLoco inh red 7.0%, FBPA coupling cs -4.3, JMJD2E inh -5.8%, ALDH1A1 block inconclusive and Sfp PPTase inh inconclusive.
CCC(c1nnc(SCC(=O)Nc2ccc(Cl)cc2C(F)(F)F)n1C1CCCCC1)N(C)C (stereo not given) was read as FBPA coupling cs -1.2, JMJD2E inh -0.2%, ALDH1A1 block -0.9%, NPSR antag inconclusive and Sfp PPTase inh -5.5%.
CCCN1C(=O)CC(Sc2ncccc2C(=O)O)C1=O (stereo not given) was read as GoLoco inh red -5.4%, FBPA coupling cs 0.0, JMJD2E inh 0.4%, NPSR antag 3.1% and Sfp PPTase inh 12.8%.
For COc1cc(NC(=O)CSc2ncnc3sc4c(c23)CCC(C)C4)c(C(=O)O)cc1OC (stereo not given) the results were FBPA coupling cs 2.9 and Sfp PPTase inh 44.7µM*.
CCOc1c(Cl)cc(CNc2ccc(N3CCCC3)cc2)cc1OC was read as GoLoco inh red -29.3%, FBPA coupling cs -29.9, JMJD2E inh 8.91µM*, ALDH1A1 block inconclusive, NPSR antag -5.8% and Sfp PPTase inh 79.4µM*.
Cn1cc(C(=O)N/N=C/C2=C(N3CCOCC3)C(=C\c3ccccc3)/CC2)ccc1=O was read as GoLoco inh red 6.6%, FBPA coupling cs 1.7, JMJD2E inh -0.3%, ALDH1A1 block -10.3%, NPSR antag -9.2% and Sfp PPTase inh -5.8%.
`CCN1CCN(CC(=O)c2cc(Cl)ccc2Cl)CC1` gave GoLoco inh red 0.4%, FBPA coupling cs -2.1, JMJD2E inh -16.3%, ALDH1A1 block 14.1µM*, NPSR antag 3.6% and Sfp PPTase inh -12.0%.
For CN(C)CCN1C(=O)C(O)=C(C(=O)c2cc3ccccc3o2)C1c1ccc(N(C)C)cc1 (stereo not given) the results were GoLoco inh red 20.2%, FBPA coupling cs -16.1, JMJD2E inh -6.5%, ALDH1A1 block 28.2µM*, NPSR antag 3.9% and Sfp PPTase inh -27.3%.
O=C(Cn1ccc2ccccc2c1=O)NCCC(=O)Nc1cccc(Cl)c1 was read as FBPA coupling cs 2.6 and Sfp PPTase inh 1.2%.
For O=S(=O)(Nc1nc2ccccc2nc1Nc1ccc2c(c1)OCCO2)c1cccs1 the results were GoLoco inh red 5.0%, FBPA coupling cs 3.7, JMJD2E inh 22.4µM*, ALDH1A1 block 3.6%, NPSR antag -18.0%[46.1 µM] and Sfp PPTase inh -2.1%.
For Cc1cccc(N(CC(=O)N/N=C/c2cc([N+](=O)[O-])ccc2Cl)S(C)(=O)=O)c1C the results were GoLoco inh red -4.9%, FBPA coupling cs -59.4*, JMJD2E inh 1.8%, ALDH1A1 block inconclusive, NPSR antag -29.7%[46.1 µM] and Sfp PPTase inh 6.2%.
CSCC[C@H](NC(=O)[C@H](CO)NC(=O)[C@H](Cc1ccc(O)cc1)NC(=O)[C@@H](N)CO)C(=O)N[C@@H](CCC(=O)O)C(=O)N[C@@H](Cc1cnc[nH]1)C(=O)N[C@@H](Cc1ccccc1)C(=O)N[C@@H](CCCNC(=N)N)C(=O)N[C@@H](Cc1c[nH]c2ccccc12)C(=O)NCC(=O)N[C@@H](CCCCN)C(=O)N1CCC[C@H]1C(=O)N[C@H](C(=O)NCC(=O)N[C@@H](CCCCN)C(=O)N[C@@H](CCCCN)C(=O)N[C@@H](CCCNC(=N)N)C(=O)N[C@@H](CCCNC(=N)N)C(=O)N1CCC[C@H]1C(=O)N[C@H](C(=O)N[C@@H](CCCCN)C(=O)N[C@H](C(=O)N[C@@H](Cc1ccc(O)cc1)C(=O)N1CCC[C@H]1C(=O)O)C(C)C)C(C)C)C(C)C was read as FBPA coupling cs 4.7 and Sfp PPTase inh -18.0%.
For CSCC[C@@H](Nc1nc(-c2ccccc2)nc2c1oc1ccccc12)C(=O)O the results were GoLoco inh red 10.5%, FBPA coupling cs 13.4, JMJD2E inh -0.4%, ALDH1A1 block 11.2µM*, NPSR antag -22.4%[46.1 µM] and Sfp PPTase inh 12.9%.
Screening CCOC(=O)C1=C(c2ccccc2)N=c2s/c(=C\c3ccc(O)cc3)c(=O)n2C1c1cccs1 (stereo not given) returned GoLoco inh red 214.8%, FBPA coupling cs -1.6, JMJD2E inh -4.9%, ALDH1A1 block -3.7%, NPSR antag 10µM* and Sfp PPTase inh -5.5%.
COc1ccccc1NS(=O)(=O)c1cccc(C(=O)N(C)Cc2cccs2)c1 was read as Sfp PPTase inh -0.8%.
For Oc1c(C=NCc2ccccc2)sc2ccccc12 the results were GoLoco inh red 9.9%, FBPA coupling cs -2.1, JMJD2E inh -8.0%, ALDH1A1 block -3.8%, NPSR antag 5.0% and Sfp PPTase inh 10.5%.
For COc1ccc(N2C(=O)CSC23CCCCC3)cc1 the results were GoLoco inh red -6.0%, FBPA coupling cs 0.3, JMJD2E inh 1.4%, ALDH1A1 block 14.1µM*, NPSR antag 6.0%[46.1 µM] and Sfp PPTase inh 1.2%.
CC(C)c1cccc2nc3c(c(C(C)(C)C)c12)Cn1c-3cccc1=O was read as GoLoco inh red 7.9%, FBPA coupling cs -2.5, JMJD2E inh inconclusive, ALDH1A1 block inconclusive and Sfp PPTase inh 0.7%.
Screening CC(C)COc1ccc(C(=O)Nc2sc3c(c2C(=O)O)CC(C)(C)OC3)cc1 returned GoLoco inh red 6.0%, FBPA coupling cs 9.6, JMJD2E inh 3.5%, ALDH1A1 block 20µM*, NPSR antag 41.1% and Sfp PPTase inh -22.8%.
Screening CC(C)NC(=O)CN1CCN(c2ncccn2)CC1 returned GoLoco inh red -18.7%, FBPA coupling cs -8.0, JMJD2E inh inconclusive, ALDH1A1 block 28.2µM*, NPSR antag -15.9%[7.67 µM] and Sfp PPTase inh 79.4µM*.
For COc1ccc(C(=O)N/N=C(\N)c2cc3ccccc3oc2=O)cc1 the results were FBPA coupling cs 4.1 and Sfp PPTase inh 5.8%.
Screening COc1cc(C(=O)NC(=S)Nc2ccc(Cl)cn2)cc(OC)c1OC returned FBPA coupling cs 0.6 and Sfp PPTase inh -16.3%.
Cc1cc(C)nc(N/N=C/c2ccccc2OCC(=O)O)n1 was read as FBPA coupling cs 2.2 and Sfp PPTase inh 6.31µM*.
CN1C(=O)C2(NC(=O)c3ccccc3N2C)c2ccccc21 (stereo not given) was read as GoLoco inh red -10.5%, FBPA coupling cs 2.7, JMJD2E inh -9.6%, NPSR antag 10.7% and Sfp PPTase inh 10.9%.
COc1ccc(/C=N/NC(=O)c2nc(-c3ccccc3)n(-c3ccccc3)n2)c(O)c1 was read as GoLoco inh red 11.2%, FBPA coupling cs 8.0, JMJD2E inh 17.8µM*, ALDH1A1 block inconclusive, NPSR antag -7.3% and Sfp PPTase inh 4.4%.
COc1cccc(NC(=O)Nc2ccc(Br)cn2)c1 was read as GoLoco inh red -7.8%, FBPA coupling cs 0.0, JMJD2E inh 2.9%, NPSR antag -8.3% and Sfp PPTase inh 5.6%.

Assay outcomes (PubChem BioAssay)
